A selection: hits, their analogues and other compounds. The true share with any hit is near 6%.
D3 antag: D3 dopamine receptor (human) antagonism | P35462 | AID 652054 | actives 2.5% (n = 360,000) | max response, negative = inhibition, % | D3R cells, DiscoveRx beta-arrestin luminescence, antagonist mode; stronger effect = lower value; in the data active = max response below about -50%; inconclusive = no clear call, values can overlap the other calls; note: % is set by controls: 0 for no effect and ±100 for the full control effect
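Cells plated overnight at 1500 cells/well, then exposed to library compounds with dopamine controls for 90 minutes at 37 degrees C. DiscoveRx reagent added for 30–60 minutes at room temperature; luminescence read, quantitative HTS format.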
D1 potentiator: enhances dopamine response at the human D1 receptor | P21728 | actives 0.036% (n = 360,000) | AID 504651 | HEK293 TREx D1 cells, calcium flux, dopamine EC20 potentiation | potentiation, % at 10 µM; in the data active = potentiation above about 30%; note: 0% is about no effect
Target sequence (P21728 whole entry, looked up): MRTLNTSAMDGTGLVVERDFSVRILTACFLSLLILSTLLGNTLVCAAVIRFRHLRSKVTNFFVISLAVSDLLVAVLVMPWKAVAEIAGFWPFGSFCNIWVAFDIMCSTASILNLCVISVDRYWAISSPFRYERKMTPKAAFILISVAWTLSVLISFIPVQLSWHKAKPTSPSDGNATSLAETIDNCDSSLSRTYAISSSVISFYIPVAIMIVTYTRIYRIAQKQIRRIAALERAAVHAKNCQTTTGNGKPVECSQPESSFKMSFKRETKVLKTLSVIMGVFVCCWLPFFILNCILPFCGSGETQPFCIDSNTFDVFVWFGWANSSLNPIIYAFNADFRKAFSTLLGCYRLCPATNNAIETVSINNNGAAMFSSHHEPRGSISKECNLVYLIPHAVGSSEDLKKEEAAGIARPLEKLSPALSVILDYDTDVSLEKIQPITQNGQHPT
DRD3 agonist: agonists of human D3 dopamine receptor; actives 0.58% (n = 410,000); AID 652048; D3R DiscoveRx beta-arrestin cells, luminescence, 90 min; P35462; max activation, %; in the data active = max activation above about 30%; note: 0% is about no effect
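Agonist-mode cell screen: cells plated at 1500/well and incubated overnight at 37 °C, then exposed to library compounds for 90 min at 37 °C. Detection reagent was added for 30–60 min at room temperature, and luminescence was read.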
D1 antagonist: human D1 dopamine receptor antagonism; P21728; HEK293 TREx D1 cells, calcium flux, dopamine EC80; stronger effect = lower value; activity change, negative = inhibition, % at 10 µM; actives 3.2% (n = 360,000); AID 504652; in the data active = activity change below about -30%; note: % is set by controls: 0 for no effect and ±100 for the full control effect
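After overnight tetracycline induction at 30 C, force-coupled D1 HEK293 cells took up a no-wash calcium dye at room temperature. Compounds were added and monitored 180 s, and the response to EC80 dopamine was then recorded.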
D1 ag: agonists of human D1 dopamine receptor. P21728. HEK293 T-REx D1 cells, calcium flux, agonist mode. activation, % at 2 µM. actives 1% (n = 360,000). AID 504660; in the data active = activation above about 30%; note: 0% is about no effect
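Tetracycline-induced HEK293 TREx D1 cells, force-coupled to calcium signalling, were dye-loaded with a no-wash calcium kit. Compound was pin-added after a 10 s baseline. Fluorescence was read kinetically at 1 cycle/s for 180 s, with calcium rises flagged as agonism.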
* = called active by the depositor; ? = inconclusive; . = not tested or not shown; ! = not confirmed by another sample.

SMILES | D3 antag | D1 potentiator | DRD3 agonist | D1 antagonist | D1 ag
Cc1ccccc1C(=O)Nc1nc2c(s1)CC(C(C)(C)C)CC2 (stereo unspecified) | . | 2 | 0 | 27 | 8
O=C(O)Cc1ccc(NC(=O)Nc2cccc(Cl)c2)cc1 | 17 | -5 | 0 | -51* | 0
O=C(Nc1nccs1)c1nc[nH]c1C(=O)NCc1ccccc1 | -14 | 1 | 3 | . | -2
COc1ccc(C(CC(=O)Nc2cc(Cl)c(OC)cc2OC)N2Cc3ccccc3C2=O)cc1 (stereo unspecified) | . | 0 | 47* | 2 | 5
CCc1nc2c(OCC3CCCCC3)cccn2c1N(C)C(=O)c1ccc(OC)cc1 | ? | . | -18 | . | .
CCN(CC)C(=O)C1CCCN(c2ccc([N+](=O)[O-])cc2/C=N/NC(=O)c2ccc([N+](=O)[O-])cc2)C1 (stereo unspecified) | -79* | . | -7 | . | .
Cc1cn2c(=O)cc(COc3ccc(NC(=O)c4cccc(F)c4)cc3)nc2s1 | . | -6 | -10 | -41* | 1
CCCCC1CC(CSc2ncn[nH]2)OC1=O (stereo unspecified) | 12 | 1 | 1 | -36* | 0
C=CCc1cc(F)c(S(=O)(=O)N2CCN(S(=O)(=O)c3ccc4c(c3)OCCO4)CC2)cc1F | . | -1 | . | -6 | 2
Cc1ccc(Cn2c(C)c(CNC3CCCCC3)c(C(=O)O)c2C)cc1 | . | -3 | 0 | 6 | -1
CC(CCc1ccccc1)NCC#N (stereo unspecified) | -6 | -7 | 32* | 4 | 1
O=C(Nc1ccccc1F)c1cc(S(=O)(=O)N2CCOCC2)cs1 | 7 | -3 | 19 | -3 | 0
CC1(C)Cc2c(sc(NC(=O)Cc3ccccc3)c2C#N)C(C)(C)N1 | -4 | . | -8 | . | .
CCCOc1ccc(C(=O)NNC(=S)NC(=O)c2ccco2)cc1 | -22 | -4 | 1 | -33* | 186*
Cc1ccc(C23CC4CC(CC(C(=O)N5CCN(C)CC5)(C4)C2)C3)cc1 | -55* | 2 | -20 | -15 | 11
CCCCn1c(NCc2ccccc2O)nc2ccccc21 | -12 | -7 | 2 | -1 | 1
CCCOc1ccc(CCc2n[nH]c(=S)n2Cc2ccccc2)cc1 | -55* | -3 | 0 | -43* | 4
COc1ccc(-c2noc(N3CCC(C(=O)NCc4ccccc4Cl)CC3)n2)cc1 | -11 | -8 | -1 | -47* | 7
Cc1ccc(/C=N/N2CCN(Cc3ccc(C)cc3)CC2)cc1 | -6 | -4 | -21 | 1 | 2
Cc1cc2nc(N3C(=O)CNC3=S)sc2cc1C | -67* | -1 | -11 | -11 | 1
C[N+](C)(C)CC/C=C1/c2ccccc2CSc2ccccc21 | -10 | -6 | -4 | -8 | 1
COc1ccc(Cl)cc1NC(=O)CN1C(=O)NC2(CCCC2)C1=O | -2 | 20 | -3 | -2 | 1
Cc1ccc(NC(=O)[C@@H](C)NC(=O)[C@@H]2Cc3ccccc3CN2)cc1 | -6 | 14 | 3 | 4 | 3
CCc1cccc(NC(=O)Cn2nc(C)c3sc4ccccc4c3c2=O)c1 | . | -1 | -8 | -42* | 1
O=C(NC1CCCCCC1)C(=O)NC1CCCC1 | -18 | -1 | -2 | -33* | 5
SMILES | D3 antag | D1 potentiator | DRD3 agonist | D1 antagonist | D1 ag
Cc1cccn2c(Nc3ccccc3)c(-c3ccc(N4CCOCC4)cc3)nc12 | . | -1 | -8 | -45* | -1
CCC(=O)Oc1ccc(NC(=O)CSCc2ccccc2)cc1 | 24 | -3 | 3 | -19 | -1
NC(=O)c1ncc(C(F)(F)F)cc1Oc1cccnc1 | 9 | -4 | 4 | -17 | 4
O=C(Nc1ccccn1)NC1CCCCC1 | -7 | 3 | 0 | -1 | 0
CCn1c(SCc2ccccc2)nc2c1c(=O)[nH]c(=O)n2C | 26 | 0 | 3 | -28 | 3
CN1CCc2nc(SCC(=O)Nc3ccc(Cl)cc3)c(C#N)cc2C1 | -60* | . | -25 | . | .
O=C(Nc1ccccc1)OCCc1ccccc1 | -27 | . | -6 | . | .
COCCNC(=O)CCC1CCN(C/C=C/c2ccccc2OC)CC1 | -56* | 4 | -20 | -2 | 3
Cn1cnnc1SCC(=O)Nc1ccc(C#N)cc1 | . | -3 | 0 | -37* | 0
COc1ccc(/C=C/C(=O)OCC(=O)c2c(N)n(C)c(=O)n(C)c2=O)cc1 | -3 | 1 | -5 | -32* | 13
O=[N+]([O-])c1ccccc1SN(Cc1ccccc1)c1ccccn1 | -20 | 5 | -6 | -2 | 1
CC(C)c1nc2ccc(C(=O)NCCCN3CCN(c4ccc(F)cc4)CC3)cc2o1 | . | -2 | -22 | -7 | 3
CC(=O)/C(N=Nc1c(C)n(C)n(-c2ccccc2)c1=O)=C(\C)O | 2 | -5 | 3 | -1 | 1
CN1CCCN(Cc2ccc(Cl)cc2Cl)CC1 | -78* | -8 | -34 | 0 | 9
CC(NS(=O)(=O)c1ccc(Br)cc1)C(c1cccs1)N1CCN(C)CC1 (stereo unspecified) | -52* | 1 | -10 | -19 | -2
COc1ccc(Cn2c(NCC(C)C)nc3c2c(=O)n(C)c(=O)n3C)cc1 | . | 0 | -2 | -41* | 2
O=C(CNC(=O)c1ccccc1O)N/N=C/c1cc(Br)ccc1OC(=O)/C=C/c1ccco1 | ? | -8 | -20 | -33* | 7
CCCCN(CC)CCCNC(=O)C1CCCN(c2ncnc3c2nc2n3CCCCC2)C1 (stereo unspecified) | . | 0 | -20 | -1 | -1
CC(C)[C@H]1CN=C2N(CCNC(=O)CCC3CCCCC3)[C@H](Cc3ccc(O)cc3)CN21 | -83* | 1 | -62 | -9 | 6
COc1ccc(C=CC(=O)c2ccc(OCc3ccccc3)c(OC)c2)cc1OC | 37 | . | 0 | . | .
Cn1nc(C(F)(F)F)c(CN2CC(C)(C)C2=O)c1N1CCOCC1 | -23 | -5 | -9 | -31* | 0
COc1ccc(NC(=O)NC2CCCc3ccccc32)cc1OC (stereo unspecified) | -4 | -4 | 2 | -22 | 1
Cc1cc(-c2ccc(C)c(S(=O)(=O)NCC3CCN(Cc4ccc(F)cc4)CC3)c2)on1 | -17 | -7 | -12 | -33*! | 9
Cc1cccc(OCC(=O)Nc2ccncc2)c1C | 7 | -10 | 6 | -1 | 13
O=C(Nc1ccccc1)c1ccc(S(=O)(=O)NCc2cccnc2)cc1 | -12 | 6 | -6 | -17 | 3
O=C(CSc1nc2ccccc2s1)N/N=C/c1cc([N+](=O)[O-])ccc1O | -61* | -4 | -8 | -15 | 1
CCCCCCCCCCCCCC[N+](C)(C)Cc1ccccc1 | . | . | 9 | . | .

Bioassay records (PubChem)
